Test results: PubChem BioAssay (NCI)
Compounds without any hit were thinned out: in the full panel of roughly 79,000, 15% have a hit. Unmarked numbers belong to inactive results. Calls of active or inactive are those of the source. Cut-off read from the data, not from the text of the source: active = growth inhibition above about 70%; inactive = the rest.

Test: NCI Yeast Anticancer Drug Screen. Data for the wt2 strain (AID 169);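 note: 0% = growth of vehicle-treated yeast cultures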
Conditions: S. cerevisiae wt2 strain growth inhibition, active compounds read high
Experimental: Growth inhibition of yeast strains with defined genetic alterations is measured as a screen for potential anti-cancer activity. Selected strains with alterations in DNA damage repair or cell cycle control were exposed to compounds and growth inhibition was measured relative to vehicle treated controls. The strain used in this assay is wt2

Row | SMILES | growth inhibition (at 1.2 µM) [%] | growth inhibition (at 3.7 µM) [%] | growth inhibition (at 11.0 µM) | growth inhibition (at 33.0 µM) | growth inhibition (at 100.0 µM)
1 | Cc1ccc(OC(=O)c2ccc(N)cc2O)cc1 | 0 | -4 | 15% | 43% | 86% (active)
2 | COc1ccc(CC(=O)c2ccc(O)cc2O)cc1 | -4 | -4 | -13% | 14% | 91% (active)
3 | CCCCCC(C)c1ccc(O)c(C)c1 (stereo not given) | 4 | -2 | -6% | 0% | 99% (active)
4 | COc1ccc(Cc2ccc(O)cc2)cc1 | -12 | -8 | -9% | 6% | 11%
5 | Cc1c2ccccc2c(C=O)c2ccccc12 | -11 | -16 | -4% | 23% | 93% (active)
6 | Cc1ccc(S(=O)(=O)NC2CCCCCCC2)cc1 | -4 | -17 | -23% | 23% | 98% (active)
7 | Cc1c(C)c(CCl)c(C)c(C)c1CCl | 0 | 25 | 71% (active) | 82% (active) | 83% (active)
8 | O=Cc1cc([N+](=O)[O-])ccc1O.[Eu] | 6 | 7 | 20% | 36% | 98% (active)
